The text below walks through data of PubChem BioAssay AID504621 (Broad Institute, 2011).

Structures are written as SMILES. Among all 310,000 compounds or so, about 970 (0.31%) were called active. Only a selection was taken, and actives are over-represented in it overall. Unmarked numbers belong to inactive results.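 The calls were made as follows: active = every replicate shows inhibition above about 80%, whatever the replicate mean (limit read from the data); inconclusive = mean inhibition reaches the set limit but some replicate falls short; inactive = the rest.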

As a reminder, the inhibition is the change of the read-out against control, counted positive when it falls.

A short description of this assay: growth inhibition of PfHsp90-expressing yeast, primary screen, antimalarial PfHsp90 inhibitor project, S. cerevisiae, BacTiter-Glo luminescence, single point, set 2 (AID 504621).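 Also: yeast relying on Plasmodium falciparum Hsp90 in place of its own; 0% = DMSO neutral controls and 100% = 20 µM radicicol positive controls.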 The conditions noted are these: BacTiter-Glo ATP, 48 h, at 9.4 µM, active compounds read high.
In the case of `CC(CC(C#N)(c1ccccc1)c1ccccc1)N1CCCCC1` (centres undefined), the inhibition is 13.9%.
The result for `CC(=O)C1(O)CCC2C3CCC4=C(Cl)C(=O)CCC4(C)C3CCC21C` (centres undefined) reads 7.87%; that for `CC1C(=O)OC2CCN3CC=C(COC(=O)C(C)(O)C1(C)O)C23` (centres undefined), 11.4%; that for `CC(=O)OC1C2(CC3N4C(=O)C5(CO)SSC4(CC31O)C(=O)N5C)OC(C)C(C)(C)C2=O` (centres undefined), 11.7%.
The result for `O=C(c1ccccc1)C(O)(CN1CCCCC1)c1ccccc1` (centres undefined) reads 8.04%; that for `CCC(C)(O)C(=O)OC1C(=O)OC2CC3C(C)=CC(=O)C(O)C3(C)C3C4(O)OCC23C1C(C)C4O` (centres undefined), -25.9%; that for `CC12CCC(O)CC1CCC1C2CCC2(C)C(C(=O)CC(O)C(F)(F)F)CCC12` (centres undefined), -14.7%.
The result for `CCCCCCCCCCCCn1ccc(=N)cc1` reads 93.6% (active); that for `CC1CC=CCC12C(=O)NC(=S)NC2=O` (centres undefined), 3.23%; that for `COC1C(O)C(C)OC(OC2CCC3(C=O)C(CCC4C3CCC3(C)C(C5=CC(=O)OC5)CCC43O)C2)C1O` (centres undefined), -24.6%.
Regarding `CCOC(=O)C1(c2ccccc2)CCN(CC(O)c2ccc(NC(C)=O)cc2)CC1` (centres undefined), the inhibition was -7.12%.
The result for `CN(C)CC1Oc2ccccc2OC1(O)c1ccccc1` (centres undefined) reads 102% (active).
Turning to `CC12CCC3C(CCC4CC(=O)CCC43C)C1CC(=NO)C2=O` (centres undefined), the inhibition was -28.6%.
The result for `CCC(=O)OC(Cc1ccccc1)(c1ccccc1)C(C)CN(C)C` (centres undefined) reads 34.8%.
